For seven molecules, outcome and AC50 results are on record in PubChem BioAssay (EPA / NIEHS).

The structures appear in SMILES notation. Where a structure was tested more than once in an assay, its records may differ in their call. Active and inactive are the calls of the source. The calls were made as follows: active = hit-call score of the fitted dose curve at least 0.9, where 1 is the maximum; inactive = score below 0.9.

Read-out in assay [1]: Interleukin-6 (IL6), IL6 (gene 3569)
As to the kind of experiment: BSK_CASM3C_IL6: BioMAP Diversity Plus: CASM3C Assay for Interleukin-6 (IL6) Biomarker Activity for (AID 2283040). As to conditions: primary human coronary artery smooth muscle cells; actives raise or lower the signal.

Read-out in assay [2]: Tissue plasminogen activator (tPA), PLAT (gene 5327)
As to the kind of experiment: BSK_BE3C_tPA: BioMAP Diversity Plus: BE3C Assay for Tissue plasminogen activator (tPA) Biomarker Activity (AID 2283041).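 Also: tPA level quantified by ELISA one day after compound addition.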 As to conditions: primary human bronchial epithelial cells; actives raise or lower the signal. The gist of the method:
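Gain- or loss-of-signal in tPA, measured by ELISA, derived by bidirectional fitting against DMSO. Cells: human primary bronchial epithelial; read at 24 h after chemical dosing.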

Read-out in assay [3]: Interleukin-8 (IL8), CXCL8 (gene 3576)
As to the kind of experiment: BSK_CASM3C_IL8: BioMAP Diversity Plus: CASM3C Assay for Interleukin-8 (IL8) Biomarker Activity (AID 2283042).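 Also: IL-8 protein level quantified by ELISA.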 The conditions noted are these: primary human coronary artery smooth muscle cells; actives raise or lower the signal.

Read-out in assay [4]: Human Leukocyte Antigen - DR isotype (HLADR), HLA-DRA (gene 3122)
As to the kind of experiment: BSK_CASM3C_HLADR: BioMAP Diversity Plus: CASM3C Assay for Human Leukocyte Antigen - DR isotype (HLADR) Biomarker Activity (AID 2283043).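 Also: cell-surface HLA-DR protein level quantified by ELISA.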 As to conditions: primary human coronary artery smooth muscle cells; actives raise or lower the signal.

Read-out in assay [5]: Macrophage colony-stimulating factor (MCSF), CSF1 (gene 1435)
The assay can be described thus: BSK_CASM3C_MCSF: BioMAP Diversity Plus: CASM3C Assay for Macrophage colony-stimulating factor (MCSF) Biomarker Activity (AID 2283044).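 Also: M-CSF protein amount quantified by ELISA after 24 h exposure.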 As to conditions: primary human coronary artery smooth muscle cells; actives raise or lower the signal.

Read-out in assay [6]: Low-density lipoprotein receptor (LDLR), LDLR (gene 3949)
As to the kind of experiment: BSK_CASM3C_LDLR: BioMAP Diversity Plus: CASM3C Assay for Low-density lipoprotein receptor (LDLR) Biomarker Activity (AID 2283045).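 Also: LDLR protein level on the cell surface quantified by ELISA.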 The conditions noted are these: primary human coronary artery smooth muscle cells; actives raise or lower the signal.

Read-out in assay [7]: Monocyte Chemoattractant Protein-1 (MCP1), CCL2 (gene 6347)
As to the kind of experiment: BSK_CASM3C_MCP1: BioMAP Diversity Plus: CASM3C Assay for Monocyte Chemoattractant Protein-1 (MCP1) Biomarker Activity (AID 2283046).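 Also: MCP-1 level quantified by ELISA 24 h after dosing.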 The conditions noted are these: primary human coronary artery smooth muscle cells; actives raise or lower the signal.

Assay [8] in a line: BSK_CASM3C_Proliferation: Cell Proliferation Assessment in the BioMAP Diversity Plus: CASM3C Assay (AID 2283047).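 Also: sulforhodamine B total protein stain as relative cell number at 560 nm; sub-confluent cells exposed 48 h before staining; fitted both ways against DMSO so gain or loss of cell number.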 As to conditions: primary human coronary artery smooth muscle cells.
Read-out in assay [9]: Monokine induced gamma interferon (MIG), CXCL9 (gene 4283)
The assay can be described thus: BSK_CASM3C_MIG: BioMAP Diversity Plus: CASM3C Assay for Monokine induced gamma interferon (MIG) Biomarker Activity (AID 2283048).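 Also: MIG protein level measured by ELISA.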 The conditions noted are these: primary human coronary artery smooth muscle cells; actives raise or lower the signal.

Read-out in assay [10]: serum amyloid A (SAA), SAA1 (gene 6288)
The assay can be described thus: BSK_CASM3C_SAA: BioMAP Diversity Plus: CASM3C Assay for serum amyloid A (SAA) Biomarker Activity (AID 2283049).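 Also: SAA protein level quantified by ELISA.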 The conditions noted are these: primary human coronary artery smooth muscle cells; actives raise or lower the signal.

Assay [11] in a line: BSK_CASM3C_SRB: Viability Assessment in the BioMAP Diversity Plus: CASM3C Assay (AID 2283050).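 Also: cells exposed to compound for 24 h.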 As to conditions: primary human coronary artery smooth muscle cells.
Read-out in assay [12]: Thrombomodulin, THBD (gene 7056)
The assay can be described thus: BSK_CASM3C_Thrombomodulin: BioMAP Diversity Plus: CASM3C Assay for Thrombomodulin Biomarker Activity (AID 2283051).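 Also: thrombomodulin protein level measured by ELISA 24 h after dosing.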 The conditions noted are these: primary human coronary artery smooth muscle cells; actives raise or lower the signal.

Read-out in assay [13]: Tissue Factor, F3 (gene 2152)
As to the kind of experiment: BSK_CASM3C_TissueFactor: BioMAP Diversity Plus: CASM3C Assay for Tissue Factor Biomarker Activity (AID 2283052).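 Also: cell surface tissue factor protein level read by ELISA.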 The conditions noted are these: primary human coronary artery smooth muscle cells; actives raise or lower the signal.

Read-out in assay [14]: Urokinase-type plasminogen activator receptor (uPAR), PLAUR (gene 5329)
As to the kind of experiment: BSK_CASM3C_uPAR: BioMAP Diversity Plus: CASM3C Assay for Urokinase-type plasminogen activator receptor (uPAR) Biomarker Activity (AID 2283054).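 Also: cell-surface uPAR protein level quantified by ELISA.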 As to conditions: primary human coronary artery smooth muscle cells; actives raise or lower the signal.

Read-out in assay [15]: Vascular cell adhesion molecule 1 (VCAM1), VCAM1 (gene 7412)
The assay can be described thus: BSK_CASM3C_VCAM1: BioMAP Diversity Plus: CASM3C Assay for Vascular cell adhesion molecule 1 (VCAM1) Biomarker Activity (AID 2283055).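 Also: VCAM-1 protein level quantified by ELISA on the cells.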 As to conditions: primary human coronary artery smooth muscle cells; actives raise or lower the signal.

Read-out in assay [16]: Epidermal growth factor receptor (EGFR), EGFR (gene 1956)
The assay can be described thus: BSK_hDFCGF_EGFR: BioMAP Diversity Plus: hDFCGF Assay for Epidermal growth factor receptor (EGFR) Biomarker Activity (AID 2283057). As to conditions: primary human foreskin fibroblasts; actives raise or lower the signal. Summed up:
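Dosing human primary skin fibroblasts, then measuring surface EGFR by ELISA at 24 h, gives the endpoint; gains and losses relative to DMSO were fitted in both directions.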

Read-out in assay [17]: Interleukin-8 (IL8), CXCL8 (gene 3576)
As to the kind of experiment: BSK_hDFCGF_IL8: BioMAP Diversity Plus: hDFCGF Assay for Interleukin-8 (IL8) Biomarker Activity (AID 2283058). The conditions noted are these: primary human foreskin fibroblasts; actives raise or lower the signal. The gist of the method: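 Primary human foreskin fibroblasts (hDFCGF system) dosed with chemical; IL-8 measured by ELISA 24 hours later. Bidirectional curve fitting relative to DMSO baseline; cytotoxicity tracked in parallel cultures by SRB total protein staining.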

A short description of assay [18]: BSK_hDFCGF_Proliferation: Cell Proliferation Assessment in the BioMAP Diversity Plus: hDFCGF Assay (AID 2283059).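 Also: curves fitted for both rise and fall of signal versus DMSO baseline.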 The conditions noted are these: primary human foreskin fibroblasts. The gist of the method: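 Total protein read at 560 nm after 0.1% SRB staining of TCA-fixed human skin fibroblasts, […]. Activity is fitted in both directions relative to DMSO as baseline.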

Read-out in assay [19]: Collagen III, COL3A1 (gene 1281)
As to the kind of experiment: BSK_hDFCGF_CollagenIII: BioMAP Diversity Plus: hDFCGF Assay for Collagen III Biomarker Activity (AID 2283056). The conditions noted are these: primary human foreskin fibroblasts; actives raise or lower the signal. The gist of the method: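 Human foreskin fibroblast primary cultures sampled 24 h after dosing; Collagen III quantified by ELISA. Signal fitted bidirectionally against DMSO baseline.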

`O=C(O)C(F)(F)C(F)(F)C(=O)O`: the result in assay [1], in assay [2], in [3], in assay [4], in [5] and in assay [6] was inactive. Besides, the outcome in assay [7], in [8], in [9], in assay [10], in [11] and in assay [12] was inactive. The result in [13], in assay [14], in [15], in assay [16], in assay [17] and in [18] was inactive. Further, in assay [18], the AC50 – broadly, the midpoint of the concentration-response curve, whichever way the signal moves – was 0.22 µM (active).

In the case of `CCOP(=S)(S)OCC`, the outcome in assay [1], in assay [2], in assay [3], in assay [4], in [5] and in assay [6] was inactive. The result in assay [7], in assay [8], in [9], in assay [10], in assay [11] and in assay [12] was inactive. For the same molecule, the result in assay [13], in assay [14], in assay [15], in assay [16] and in assay [17] was inactive. Moreover, in [18], the AC50 was 12.6 µM (active).

For the molecule `c1nc[nH]n1`, the result in assay [1], in assay [2], in [3], in assay [4], in assay [5] and in assay [6] was inactive. The outcome in [7], in [8], in assay [9], in assay [10], in assay [11] and in assay [12] was inactive. The outcome in assay [13], in assay [14], in assay [15], in assay [16], in assay [17] and in assay [18] was inactive.

Consider `CCCCc1ccccc1`, for which the outcome in [1], in assay [2], in assay [3], in assay [4], in [5] and in assay [6] was inactive. For the same molecule, the result in assay [7], in assay [8], in [9], in assay [10], in assay [11] and in assay [12] was inactive. The result in [13], in assay [14], in assay [15], in assay [19], in [16] and in [17] was inactive. For the same molecule, the result in assay [18] was inactive.

Turning to `CC(Cc1ccc(OCC(=O)O)cc1)NCC(O)c1csc(C(F)(F)F)n1` (stereo not drawn), the outcome in [1], in assay [2], in assay [3], in [4], in assay [5] and in assay [6] was inactive. The outcome in assay [7], in assay [8], in assay [9], in [10], in [11] and in assay [12] was inactive. Besides, the outcome in [13], in assay [14], in assay [15], in [16], in assay [17] and in assay [18] was inactive.

Regarding `Cc1ccc([N+](=O)[O-])cc1C`, the result in assay [1], in [2], in assay [3], in assay [4], in [5] and in [6] was inactive. In addition, the outcome in assay [7], in assay [8], in [9], in [10], in assay [11] and in assay [12] was inactive. Besides, the result in assay [13], in assay [14], in [15], in [16], in [17] and in [18] was inactive.

For the molecule `CCC(C)(C)c1ccc(O)cc1`, the outcome in [1], in assay [2], in [3], in assay [4], in assay [5] and in assay [6] was inactive. For the same molecule, the outcome in assay [7], in assay [8], in [9], in [10], in [11] and in [12] was inactive. The outcome in assay [13], in assay [14], in assay [15], in [16], in assay [17] and in assay [18] was inactive.
